The structures appear in SMILES notation. Values joined by “and” are separate entries in the source; they are usually repeats but may differ in a detail not shown here. Identical values can stand only once. Values without a mark were called inactive. Inconclusive results are not listed. Active and inactive are the calls of the source. Unless noted, calls come from the whole dose curve; as a rule, active = well fitted curve in either direction with a large enough effect (not every such curve was filed as active); inconclusive = small, poorly fitted or top-dose-only effect, or another doubt; inactive = flat fitted curve, though single readings scatter.

Assay [1] can be described thus: AP1 Signaling Pathway (AID 357).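 Note: ME-180 reporter cells stimulated with EGF at its EC50 level; % is set by controls: 0 for no effect and ±100 for the full control effect.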 The conditions noted are these: ME-180 AP-1-bla reporter, EGF-induced, beta-lactamase ratio, 5 h. Put shortly: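 Modulation of EGF-driven AP-1 transcription was assessed with a beta-lactamase reporter in ME-180 cells. Compound and EC50 EGF were co-incubated 5 hours at 37 °C before 2.5-hour CCF4 loading at room temperature and dual-emission reading.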

Assay [2] deals with Cytochrome P450 1A2 (Homo sapiens) (UniProt P05177). In words: p450-cyp1a2 (AID 410; calls by dose curve; note: potency is the fitted concentration of half-maximal effect;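 for activity change, negative = inhibition: -100% = full effect of reference inhibitor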). The conditions noted are these: recombinant CYP1A2, luciferin-ME demethylation, luminescence; series mostly up to 57 µM. A digest of the protocol:
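Luminescent demethylation readout: Luciferin-ME (100uM, equal to Km) turned over by 20nM CYP1A2 for 60 min at room temperature after NADPH regeneration addition, following 10 min compound preincubation. Normalization used 57 uM furafylline as full inhibition.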

The nature of assay [3]: Cell Viability - BJ (AID 421; calls by dose curve;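 note: potency is the fitted concentration of half-maximal effect; cells exposed to compound for 40 hours at 37 °C before readout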). As to conditions: BJ fibroblast viability, qHTS. A digest of the protocol: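 Quantitative HTS: ATP depletion in BJ cells after 40 hr compound exposure in complete culture medium, detected with CellTiter-Glo; AC50 from standard Hill fits.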
Assay [4] is described as follows: Cell Viability - Jurkat (AID 426;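 active = dose-dependent loss of cell ATP signal giving a full or clear fitted curve, ranked by lower potency value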;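 note: potency is the fitted concentration of half-maximal effect; cells exposed to compound for 40 hours at 37 °C before ATP read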). The conditions noted are these: qHTS. A digest of the protocol:
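Cytotoxicity taken as drop in cellular ATP (CellTiter-Glo luminescence, 20 min room temperature) after 40 hr, 37C treatment of 5000 Jurkat Clone E6-1 cells per well; concentration-response fitted with Hill equation for AC50.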

The nature of assay [5]: Cell Viability - Hek293 (AID 427;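 active = compounds whose dose-response curve shows a full or clear partial loss of cell viability, called from curve shape rather than a numeric limit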;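 note: potency is the fitted concentration of half-maximal effect; cells exposed to compound for 40 hours at 37 °C before reading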). The conditions noted are these: qHTS. Put shortly:
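AC50 values derive from Hill-modelled concentration-response of ATP-based luminescence, normalized between DMSO-only and 100 uM tamoxifen controls. Cells were exposed in complete culture medium for 40 hr at 37 °C before detection.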

Assay [6] can be described thus: Cell Viability - HepG2 (AID 433; calls by dose curve;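 note: potency is the fitted concentration of half-maximal effect; potency for ATP loss meaning cytotoxicity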). As to conditions: qHTS. Put shortly:
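HepG2 hepatocellular carcinoma cells (1500/well) were treated with compounds for 40 h at 37 °C in complete medium; intracellular ATP was read by CellTiter-Glo luminescence. Data were normalized to DMSO and 100 uM tamoxifen, and AC50 came from Hill fits.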
(qHTS replaces the single test concentration by a dilution series.)

A short description of assay [7]: Cell Viability - MRC5 (AID 434; calls by dose curve;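 note: potency is the fitted concentration of half-maximal effect; potency reflects cytotoxicity seen as loss of intracellular ATP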). As to conditions: MRC5 lung fibroblast viability, qHTS. A digest of the protocol: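 ATP luminescence read-out (CellTiter-Glo, 20 min RT) after 40 hr, 37 °C compound exposure of 1500 MRC5 cells/well. Data normalized to DMSO (basal) and 100 uM tamoxifen (100% inhibition); AC50 from standard Hill equation.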
Assay [8] in a line: Cell Viability - SK-N-SH (AID 435; calls by dose curve; note: potency is the fitted concentration of half-maximal effect). The conditions noted are these: SK-N-SH neuroblastoma cell viability qHTS. Put shortly: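 SK-N-SH human neuroblastoma cells (1500/well) were exposed to compounds in complete medium for 40 h at 37 °C, and intracellular ATP was then measured by CellTiter-Glo luminescence. AC50 was taken from Hill fits, normalized to DMSO and 100 uM tamoxifen.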

Assay [9] is described as follows: NFAT Signaling Pathway (AID 444).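 Note: carbachol stimulus at about its EC50 of 1 µM final; % is set by controls: 0 for no effect and ±100 for the full control effect.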 The conditions noted are these: Jurkat NFAT-bla M1, carbachol, beta-lactamase ratio, 5 h. Put shortly: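 Jurkat cells with NFAT-driven β-lactamase reporter and co-expressed M1 receptor, stimulated with carbachol (final 1 uM, ~EC50), compound titration, 5 h at 37 °C. CCF4 loaded 1 h at RT; 460/530 nm ratio gave %activity and AC50.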

Assay [10] can be described thus: Stat Signaling Pathway (AID 446).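 Note: ME-180 cervical cancer cells given 40 pM IL-6 alongside compound; SIE-controlled beta-lactamase reporter measured as 460/530 nm FRET emission ratio; % is set by controls: 0 for no effect and ±100 for the full control effect.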 The conditions noted are these: ME-180 (cervical carcinoma) SIE beta-lactamase reporter, IL-6 stimulated, 5 h; series mostly up to 17.2 µM. A digest of the protocol:
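Overnight-plated ME-180 cells bearing a STAT Inducible Element beta-lactamase reporter; 5 h co-exposure to compound and 40 pM IL-6; values normalized to 300 pM IL-6 and 125 nM JAK inhibitor controls.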

Assay [11] addresses Glucocorticoid receptor (Homo sapiens) (UniProt P04150). Kind of assay: GR-GFP Redistribution (AID 450;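 active = compounds whose dose series gives a full or clear partial fitted curve of increased nuclear translocation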; note: potency is the fitted concentration of half-maximal effect). As to conditions: U2OS GR-GFP nuclear translocation, laser cytometry, 2 h.
Assay [12] shares this target. Kind of assay: GR-EFC Redistribution (AID 451; calls by dose curve; note: potency is the fitted concentration of half-maximal effect). As to conditions: CHO-K1 GR-EFC translocation, beta-gal luminescence, 2 h. A digest of the protocol:
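CHO-K1 cells expressing nuclear EA and GR-ED fragments of b-gal; compounds titrated up to 46 uM final, 2 h at 37 C. GR nuclear translocation read as complemented b-gal luminescence after 1 h RT detection.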

Assay [13] addresses Mitogen-activated protein kinase 10 (Mus musculus) (UniProt Q61831). Kind of assay: JNK3 AlphaScreen Assay (AID 530).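 Note: kinase came from lysate of stimulated human HepG2 cells; signal reports phosphorylation of biotinylated GST-cJun 1-79 at Ser73 with 10 µM ATP; % is set by controls: 0 for no effect and ±100 for the full control effect.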 The conditions noted are these: JNK3 lysate, c-Jun phosphorylation; series mostly up to 57.1 µM. Put shortly:
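Activity was read by AlphaScreen after JNK3-containing HepG2 lysate (cytokine pre-activated) phosphorylated biotinylated GST-cJun with 10 uM ATP at room temperature. Phospho-Ser73 cJun antibody with Protein-A acceptor beads provided detection.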

A short description of assay [14]: Cell Viability - N2a (AID 540; active = well fitted curve in the direction sought with a large enough effect; an effect the other way counts as inactive or inconclusive;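 note: plate controls were DMSO alone for no effect and tamoxifen control for full effect; nearly all actives have a fitted effect of over 45% in size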). The conditions noted are these: N2a mouse neuroblastoma cell viability; series mostly up to 92.2 µM. Put shortly:
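CellTiter-Glo ATP luminescence, read 20 min after reagent at room temperature, reported viability following 40 h compound treatment at 37 °C. N2a mouse neuroblastoma cells seeded 1500/well; Hill equation gave AC50.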

Assay [15] in a line: Cell Viability - NIH 3T3 (AID 541; active = well fitted curve in the direction sought with a large enough effect; an effect the other way counts as inactive or inconclusive; note: nearly all actives have a fitted effect of over 25% in size; note: potency is the fitted concentration of half-maximal effect). As to conditions: NIH 3T3 cell viability, qHTS; series mostly up to 92.2 µM. Put shortly:
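Intracellular ATP (CellTiter-Glo luminescence, 20 min at room temperature) measured after 40 hr compound exposure at 37 °C of 1000 NIH 3T3 mouse fibroblasts/well in complete medium; AC50 derived by Hill-equation modelling of qHTS concentration-response curves.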

Assay [16] can be described thus: Cell Viability - HUV-EC-C (AID 542; active = well fitted curve in the direction sought with a large enough effect; an effect the other way counts as inactive or inconclusive; note: % is set by controls: 0 for no effect and ±100 for the full control effect; nearly all actives have a fitted effect of over 35% in size). The conditions noted are these: HUV-EC-C endothelial cell viability, qHTS; series mostly up to 92.2 µM. Put shortly:
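CellTiter-Glo luminescence measured ATP loss in HUV-EC-C cells (1000/well) after 40 hr compound exposure at 37 °C, in complete culture medium. Concentration-response data were Hill-fitted to give AC50.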

Assay [17] is described as follows: Cell Viability - H-4-II-E (AID 543; active = well fitted curve in the direction sought with a large enough effect; an effect the other way counts as inactive or inconclusive; note: nearly all actives have a fitted effect of over 35% in size; note: potency is the fitted concentration of half-maximal effect). The conditions noted are these: H-4-II-E rat hepatoma viability; series mostly up to 92.2 µM. Put shortly: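 CellTiter-Glo luminescence (intracellular ATP) measured after 40 h compound exposure at 37 °C in H-4-II-E rat hepatoma cells seeded at 1500/well. Values are AC50s fitted with the standard Hill equation.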
A short description of assay [18]: Cell Viability - SH-SY5Y (AID 544; active = well fitted curve in the direction sought with a large enough effect; an effect the other way counts as inactive or inconclusive;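 note: 0% = DMSO alone and -100% = 100 µM tamoxifen; nearly all actives have a fitted effect of over 55% in size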). As to conditions: SH-SY5Y neuroblastoma cell viability; series mostly up to 92.2 µM. A digest of the protocol:
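Cytotoxicity measured via ATP-dependent luciferase luminescence (CellTiter-Glo) following 40 h, 37 °C exposure of 1500 SH-SY5Y cells per well. Concentration-response data were fitted with the standard Hill equation to give AC50.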

Assay [19] in a line: Cell Viability - Renal Proximal Tubule (AID 545; active = well fitted curve in the direction sought with a large enough effect; an effect the other way counts as inactive or inconclusive;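 note: 0% = DMSO only and -100% = 100 µM tamoxifen; nearly all actives have a fitted effect of over 40% in size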). As to conditions: renal proximal tubule cells viability, primary cells of rat origin; series mostly up to 91.7 µM. Put shortly: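 Primary rat renal proximal tubule cells (1000/well) were treated with compounds for 40 hr at 37 °C in complete medium. Intracellular ATP was measured by CellTiter-Glo luminescence, and AC50 values came from Hill-equation fits of concentration-response data.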

Glucocorticoid receptor (Homo sapiens), sequence (P04150 whole entry, looked up): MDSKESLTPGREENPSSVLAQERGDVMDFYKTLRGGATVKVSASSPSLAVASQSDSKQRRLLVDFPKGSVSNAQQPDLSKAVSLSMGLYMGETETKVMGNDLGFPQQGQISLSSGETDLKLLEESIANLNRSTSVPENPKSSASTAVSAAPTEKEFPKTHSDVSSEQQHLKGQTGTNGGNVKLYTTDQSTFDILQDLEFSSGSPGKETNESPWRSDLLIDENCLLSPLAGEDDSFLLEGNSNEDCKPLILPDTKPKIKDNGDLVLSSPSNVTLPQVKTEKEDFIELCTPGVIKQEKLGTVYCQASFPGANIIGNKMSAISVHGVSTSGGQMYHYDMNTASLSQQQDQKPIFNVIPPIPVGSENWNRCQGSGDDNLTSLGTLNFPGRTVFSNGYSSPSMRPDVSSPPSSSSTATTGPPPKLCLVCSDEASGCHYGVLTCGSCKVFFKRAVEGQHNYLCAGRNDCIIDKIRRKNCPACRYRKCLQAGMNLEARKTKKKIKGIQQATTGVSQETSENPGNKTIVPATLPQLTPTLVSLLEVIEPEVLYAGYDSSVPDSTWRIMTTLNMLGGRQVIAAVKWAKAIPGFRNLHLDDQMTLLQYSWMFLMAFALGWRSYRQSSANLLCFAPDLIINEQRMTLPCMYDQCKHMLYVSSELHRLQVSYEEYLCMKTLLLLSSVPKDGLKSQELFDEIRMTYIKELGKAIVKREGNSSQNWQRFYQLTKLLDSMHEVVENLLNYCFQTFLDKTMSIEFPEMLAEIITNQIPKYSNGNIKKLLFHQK
Cytochrome P450 1A2 (Homo sapiens), sequence (P05177 whole entry, looked up): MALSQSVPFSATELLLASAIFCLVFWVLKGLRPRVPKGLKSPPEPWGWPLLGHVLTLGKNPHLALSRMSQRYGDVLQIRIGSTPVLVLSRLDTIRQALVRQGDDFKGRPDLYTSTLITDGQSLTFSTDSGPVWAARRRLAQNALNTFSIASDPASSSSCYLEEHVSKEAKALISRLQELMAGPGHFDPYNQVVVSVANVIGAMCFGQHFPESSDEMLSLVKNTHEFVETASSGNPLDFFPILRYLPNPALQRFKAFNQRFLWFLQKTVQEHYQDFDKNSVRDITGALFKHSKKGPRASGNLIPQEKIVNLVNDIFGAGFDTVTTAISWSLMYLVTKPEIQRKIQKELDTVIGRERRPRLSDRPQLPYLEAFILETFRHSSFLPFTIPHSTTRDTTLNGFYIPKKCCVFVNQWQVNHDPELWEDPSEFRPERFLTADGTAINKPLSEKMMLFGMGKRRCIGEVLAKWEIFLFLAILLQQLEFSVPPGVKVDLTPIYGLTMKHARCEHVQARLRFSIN

For `NC(=O)c1cnccn1`, the activity change, negative = inhibition in [1] (at 38 µM (top of the series)) was 5.47%; in assay [9] (at 38 µM (top of the series)) it was 2.31%. In addition, the Potency entry in [2], in [15] and in assay [17] was “inactive” throughout. The Potency in assay [3], in assay [4], in assay [5], in [6], in assay [7] and in assay [8] was more than 92 µM each time. The Potency in assay [11] and in [12] was more than 46 µM throughout. Besides, the compound was called inactive in [10], in assay [13], in assay [14], in assay [16], in assay [18] and in assay [19].
Regarding `O=c1[nH]cnc2[nH]ncc12`, the activity change, negative = inhibition is 2.34% in assay [1] (at 38 µM (top of the series)) and 5.26% in assay [9] (at 38 µM (top of the series)). In addition, the Potency result in assay [2], in assay [15] and in assay [17] was “inactive” each time. Moreover, the Potency in [3], in assay [4], in assay [5], in [6], in assay [7] and in assay [8] was more than 92 µM throughout. In addition, the Potency in assay [11] and in [12] was more than 46 µM in each case. Further, the result in [10], in assay [13], in [14], in assay [16], in [18] and in assay [19] was inactive.
In the case of `Cc1ccc2c(c1)C(=O)[C@@]1(O)CCN(c3ccccc3)C1=N2`, the figures for the Potency in assay [2], in assay [11] and in assay [12] were 3.98 µM (active), more than 46 µM and more than 46 µM, respectively. For the same compound, the outcome in assay [13] was inactive.
With `NCCc1ccc(O)c(O)c1`, the activity change, negative = inhibition was 2.68% in assay [1] (at 38 µM (top of the series)) and 11.4% in [9] (at 38 µM (top of the series)). In addition, the call in [10] and in assay [13] was inactive.
With `CC(=O)Oc1ccccc1C(=O)O`, the activity change, negative = inhibition in assay [1] (at 38 µM (top of the series)) is 8.53%; in assay [9] (at 38 µM (top of the series)), 2.25%. Besides, the Potency result in assay [2], in assay [15] and in assay [17] was “inactive” each time. In addition, the Potency in assay [3], in assay [4], in [5], in assay [6], in assay [7] and in [8] was more than 92 µM each time. Also, the Potency in assay [11] and in assay [12] was more than 46 µM throughout. Moreover, the call in assay [10], in assay [13], in [14], in [16], in [18] and in assay [19] was inactive.
With `COc1ccc2nc(S(=O)Cc3ncc(C)c(OC)c3C)[nH]c2c1` (configuration not stated), the activity change, negative = inhibition in [1] (at 17.2 µM (top of the series)) was 4.02% and -1.7%; in assay [9] (at 17.2 µM (top of the series)), -26.1% and -10.4%. Besides, the compound was classed as inactive in assay [10] and in assay [13].
With `C[C@]12CCC(=O)C=C1CC[C@@H]1[C@@H]2[C@@H](O)C[C@@]2(C)[C@H]1CC[C@]2(O)C(=O)CO`, the activity change, negative = inhibition is -3.8% in assay [1] (at 17.2 µM (top of the series)) and 18.6% in [9] (at 17.2 µM (top of the series)). For the same compound, the outcome in assay [10] was inactive.
On to `Cn1cnc([N+](=O)[O-])c1Sc1ncnc2nc[nH]c12`, for which the activity change, negative = inhibition in [1] (at 38 µM (top of the series)) is 8.24%; in assay [9] (at 17.2 µM (top of the series)), 13.3%; in [9] (at 38 µM (top of the series)), 19.1%. Also, the Potency was more than 92 µM in assay [3]; 0.384 µM (active) in assay [4]; 2.04 µM (active) in assay [5]; more than 92 µM in assay [7]; 0.529 µM (active) in [8]; > 46 µM and > 20.6 µM in assay [11]. For the same compound, the Potency in assay [12] is > 46 µM and > 20.6 µM; in assay [15] it was 3.98 µM (active); in assay [17], 631 nM (active). Also, the result in assay [10], in assay [13] and in assay [16] was inactive.

The values above are taken from PubChem BioAssay (NCATS).
